# Bioassay records: PubChem BioAssay, National Center for Advancing Translational Sciences (NCATS)
# The list is not random: actives were taken first. Their share in the collection is about 7.6%.
# RORg inh: qHTS for inhibitors of ROR gamma transcriptional activity; Nuclear receptor ROR-gamma (Mus musculus), P51450; Drosophila S2 Gal4-RORgamma UAS-luciferase reporter, 20 h; Potency, µM (doses to about 53.6 µM), for the others: at the top dose activity change, negative = inhibition, usual class: inhibitors; actives 5.4% (n = 310,000); AID 2551, 2010; further: potency means the concentration at half of the fitted maximal effect; on the % scale 0 is the no-effect control and ±100 the full control effect; nearly all actives have a fitted effect of over 60% in size
# Target sequence (P51450 whole entry, looked up, the tested form may be a part): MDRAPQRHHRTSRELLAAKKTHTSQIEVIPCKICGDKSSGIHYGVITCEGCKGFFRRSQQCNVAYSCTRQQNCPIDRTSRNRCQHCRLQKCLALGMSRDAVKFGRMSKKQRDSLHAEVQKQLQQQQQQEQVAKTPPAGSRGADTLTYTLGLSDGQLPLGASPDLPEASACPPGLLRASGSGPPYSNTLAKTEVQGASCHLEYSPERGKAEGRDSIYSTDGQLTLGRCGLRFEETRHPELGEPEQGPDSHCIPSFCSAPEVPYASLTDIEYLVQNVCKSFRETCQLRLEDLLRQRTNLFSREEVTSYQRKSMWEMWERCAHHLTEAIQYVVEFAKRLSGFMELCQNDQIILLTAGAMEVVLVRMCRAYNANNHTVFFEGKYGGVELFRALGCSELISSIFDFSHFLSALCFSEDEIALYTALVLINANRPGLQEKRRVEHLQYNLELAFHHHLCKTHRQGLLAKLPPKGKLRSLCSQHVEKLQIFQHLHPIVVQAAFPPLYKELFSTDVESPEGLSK
#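 Drosophila Schneider cells stably carrying a metallothionein-driven Gal4 DBD–ROR gamma fusion and a UAS-Photinus luciferase reporter were exposed to compound for 1 hr, then induced with copper sulfate (700 uM final) for 20 hr at ambient temperature before luminescence reading.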
# p53 reactivation: qHTS assay for re-activators of p53 using a Luc reporter | H1299 p53-A138V BP100-luciferase reporter, luminescence, 24 h | Potency, µM (series often up to 92.2 µM), inactives show at the top dose activity change, positive = activation, usual class: activators | actives 0.063% (n = 320,000) | AID 504706, 2011; further: potency means the concentration at half of the fitted maximal effect; % of control where 0% means no effect; nearly all actives have a fitted effect of over 45% in size
#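 p53-null H1299 cells stably carrying temperature-sensitive p53-A138V and a BP100-luciferase reporter were pinned with compounds (4-point, 1:5 series) and held 24 hrs at 37 deg C. Luminescence was read 10 min after detection reagent.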
# Gal4-VP16 FLuc: VP16 counterscreen qHTS for inhibitors of ROR gamma transcriptional activity; Drosophila S2 Gal4-VP16 UAS-luciferase, luminescence, 20 h; Potency, µM (top dose mostly 53.6 µM), for the others: top-dose activity, negative = inhibition, actives largely listed as inhibitors; actives 3.5% (n = 310,000); AID 2546, 2010;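 further: Gal4-VP16 expression switched on by copper sulfate through the metallothionein promoter; potency means the concentration at half of the fitted maximal effect; on the % scale 0 is the no-effect control and ±100 the full control effect; nearly all actives have a fitted effect of over 50% in size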
# BRCA1 expr up: qHTS Assay to Identify Small Molecule Activators of BRCA1 Expression | MCF7-BRCA1-FFLuc reporter, luminescence, 48 h; response scale: scaled: vehicle 0%, 10 µM genistein 100% | Potency, µM (highest dose often 46.1 µM), without a hit: at the top dose activation, actives largely listed as activators | actives 1.1% (n = 380,000); further: potency means the concentration at half of the fitted maximal effect; nearly all actives have a fitted effect of over 80% in size
#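 Luminescence from a BRCA1-driven firefly luciferase in MCF7 cells was the read-out, taken 15 min after substrate addition following 48 h compound exposure at 37 °C. Data were normalized to a 10 microM genistein control and DMSO vehicle.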
# Giardia kill: Small Molecules that selectively kill Giardia lamblia: qHTS. Giardia lamblia trophozoite viability. activity change, % at 7.66 µM, hits read low. actives 0.15% (n = 340,000). AID 540267, 2011; in the data active means activity change below about -80%; inconclusive means between about -30% and that limit;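 further: parasites exposed to compound for two days anaerobically before the ATP read; on the % scale 0 is the no-effect control and ±100 the full control effect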
#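 Luminescence from cellular ATP indicates surviving trophozoites (100 cells/well) following 48 hrs anaerobic compound treatment at 37 deg C; signal develops 15-30 min at room temperature.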
# ELG1 repair inh: qHTS screen for small molecules that inhibit ELG1-dependent DNA repair in human embryonic kidney (HEK293T) cells expressing luciferase-tagged ELG1. actives 2.3% (n = 330,000). AID 504467, 2011. HEK293T ELG1-luciferase reporter, luminescence, 16 h; DNA damage induced by 5-fluorouridine. Potency, µM (doses to about 46.1 µM), inactives show at the highest dose activity change, negative = inhibition, usual class: inhibitors; further: potency means the concentration at half of the fitted maximal effect; on the % scale 0 is the no-effect control and ±100 the full control effect; nearly all actives have a fitted effect of over 55% in size
#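 Overnight (16 hr) co-exposure of 2,000 cells/well to 5-fluorouridine and compound at 37 °C preceded detection. Luciferase was quantified via ONE-Glo luminescence; loss of signal denotes inhibition.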
# An asterisk follows results filed as active; ? = inconclusive; . = no result shown; ! = not confirmed by another sample. Unless noted, the call rests on the fitted dose curve; in most records, active means well fitted curve in the direction sought with a large enough effect; inconclusive means small, poorly fitted or top-dose-only effect, or another doubt; inactive means no such curve, though single readings can be large; an effect the other way counts as inactive or inconclusive.
SMILES,RORg inh,p53 reactivation,Gal4-VP16 FLuc,BRCA1 expr up,Giardia kill,ELG1 repair inh
O=C(COC(=O)c1cc(S(=O)(=O)N2CCOCC2)ccc1Cl)NCc1ccco1,.,6%,.,-9%,-7,?
O=C(Oc1ccccc1-c1nnco1)c1ccc(Cl)cc1,?,5%,-5%,-13%,-7,15%
CCn1c(-c2ccc(Cl)cc2)n[nH]c1=S,10µM*,2%,13µM*,-23%,-18,-7%
Cc1cc(NCc2ccccn2)n2ncc(-c3ccccc3)c2n1,0.089µM*,?,0.32µM*,?,-8,?
COCCNC(=O)c1onc(CSc2ccncc2)c1C(=O)NCCOC,2%,-4%,3%,2%,7,4%
COc1ccc(OC)c(NC(=S)N(CCc2c(C)[nH]c3ccccc23)Cc2cccs2)c1,8.9µM*,1%,8%,-36%,-18,-20%
CCOC(Cn1c(SCC(=O)Nc2cc(C)on2)nc2ccccc2c1=O)OCC,-9%,-5%,7%,-5%,-3,0%
CCOC(=O)c1cnc(SCc2ccc(C)cc2)nc1N,23%,?,0%,7.1µM*,-22,?
CC(C)Oc1ccc(C(=O)/C=C2/C(=O)Nc3ccccc32)cc1,10µM*,9%,?,1%,-13,-23%
Cc1cc(NC(=O)Nc2ccc3c(ccn3C)c2)sn1,?,.,-6%,10µM*,-9,.
COc1ccc(-c2cc(=Nc3ccc(C)cc3)c3ccccc3o2)cc1,0%,2%,-18%,-23%,5,?
COc1ccc(NCc2nnc(SCCN3CCCCC3)n2-c2ccc(C)cc2)cc1,7%,0%,-5%,-15%,18,?
Cc1cc(C)n(CCc2nc(-c3cc4ccccc4o3)cs2)n1,?,18%,-30%,72%,-4,?
O=C(CCl)N1c2ccccc2CCc2ccccc21,11µM*,-119%,?,.,.,?
O=C1[C@H](c2ccccc2)[C@@H](c2ccccc2)N1c1ccncc1,.,-4%,.,-16%,2,-5%
Clc1cccc(-c2sc(Nc3ccccc3)n[n+]2-c2ccccc2)c1Cl,14µM*,2%,?,-18%,-26,?
c1ccn2cc(CSC3=NCCS3)nc2c1,?,?,4%,6.3µM*,-3,?
NC(=O)c1c(NC(=O)c2cnccn2)sc2c1CCCC2,-38%,11%,10%,7.9µM*,22,?
O=C(O)/C(=C\c1cn(-c2ccccc2)nc1-c1cccnc1)NC(=O)c1ccccc1,4%,-1%,-10%,-2%,-10,1%
CCOC(=O)[C@]12CCC=C1N(Cc1ccc3c(c1)OCO3)C(=O)[C@H](CC(=O)N1CCOCC1)C2,.,.,.,2%,.,.
CON=C(C(=O)NC1C(=O)N2C(C(=O)O)=C(CSc3nc(=O)c(=O)[nH]n3C)CSC12)c1csc(N)n1 (configuration not stated),.,.,.,1%,-6,.
CCCCn1c(NCc2ccccn2)nc2ccccc21,7.1µM*,3%,13µM*,22%,-7,13%
COc1ccc(Cl)cc1C(=O)NNC(=O)c1cccc(S(=O)(=O)N(C)C)c1,6%,-9%,29%,-6%,13,-4%
Cc1ccc(O)c(NC(=S)NC(=O)C(C)C)c1,11µM*,6%,-1%,?,-5,0%
C/C(=N\NC(=O)c1ccccc1OCCOc1ccccc1)c1ccccc1F,.,3%,.,-74%,22,18µM*
SMILES,RORg inh,p53 reactivation,Gal4-VP16 FLuc,BRCA1 expr up,Giardia kill,ELG1 repair inh
COCCN(C(=O)c1oc2ccccc2c1COC)c1c(N)n(CC(C)C)c(=O)[nH]c1=O,.,-4%,.,-15%,-10,3%
COc1cc2c3c(c1)c(N=NC(N)=S)c(O)n3C(C)(C)C=C2C,2µM*,-5%,4.5µM*,-23%,4,-4%
COc1ccc(NC(=S)NCc2cccn2C)cc1,-27%,3%,-2%,1%,1,?
O=C(O)/C=C/c1ccc(-c2cccc(C(F)(F)F)c2)o1,26%,5%,-12%,37%,5,?
CCOC(=O)c1ccc(Oc2nc(N(C)C)nc(N3CCOCC3)n2)cc1,23%,-3%,2%,-5%,-6,?
CSc1ccc(/C=N/Nc2cccc(C(=O)O)c2)cc1,?,-10%,?,?,-1,?
Cc1cc(=O)oc(C)c1C(=O)O,0%,5%,6%,-14%,-11,-14%
O=C(NC(=S)Nc1ccc(N2CCCCC2)cc1)c1cccs1,3.2µM*,?,5µM*,121%,9,?
Cc1cc(Nc2nc3ccccc3nc2Cl)n(-c2ccc([N+](=O)[O-])cc2)n1,5%,4%,-5%,-96%,-17,21µM*
C(=N\Nc1ncnc2sc3c(c12)CCC3)/c1cccs1,2.5µM*,5%,5µM*,.,.,?
CCc1cc(C(=O)OC)c(NC(=O)CN2CCN(C(=O)c3ccco3)CC2)s1,7%,-1%,-54%,-31%,-2,10µM*
Cc1cccc(N2CCN(C(=O)Cc3ccc(-n4c(=O)[nH]c5ccsc5c4=O)cc3)CC2)c1C,30%,-10%,1%,-41%,-4,18µM*
CC(C)Cn1c(N)c(C(=O)COC(=O)c2cc(C3CC3)nc3ccccc23)c(=O)n(C)c1=O,?,8%,?,-65%,-1,23µM*
COc1ccc(/C=N/Nc2nc(N3CCCC3)nc(N3CCCC3)n2)c(OC)c1OC,7.9µM*,1%,-16%,2%,11,?
Cc1nc(NC(=O)CSc2nc3cccnc3n2Cc2ccccc2)sc1C,13µM*,-8%,?,-41%,1,?
CCN1C(=O)NC(c2ccc(Cl)cc2)C2=C1CCCC2=O (configuration not stated),-2%,-2%,1%,-16%,-21,-13%
COC(=O)CN(c1ccc2c(c1)OCO2)S(=O)(=O)c1c(C)[nH]c(=O)[nH]c1=O,-9%,1%,-6%,-5%,-5,26%
CN(c1ccccc1)S(=O)(=O)c1ccc(Cl)nc1,5%,-1%,3%,-9%,22,9%
